From PubChem BioAssay
Fluor 339 460 – intrinsic fluorescence of library compounds, ex339/em460 – biochemical, MLSMR library, data from DPM-DC assay, artefact control, profiling panel; compound autofluorescence, ex339/em460 nm, NADH buffer; hits give high values; 1 = no-compound wells, NADH background; fluorescence fold increase at 10 µM; 65,000 compounds, 5.5% hits; AID 709, 2007;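 active = at 10 µM, mean starting fluorescence two-fold or more over control wells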;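 note: signal is the first read of a kinetic run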
NADH coupling – inhibitors of PK/LDH coupling enzymes, profiling panel, artefact control, biochemical, MLSMR library. coupled PK/LDH NADH assays, four targets. IC50, µM (top dose mostly 10 µM). 65,000 compounds, 0.02% hits;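 active = single-dose screening hits from any of four coupled enzyme assays that gave an IC50 when retested across doses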;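 note: the DPM-DC format reads NADH fluorescence rather than 340 nm absorbance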
Spn DPM-DC inh – S. pneumoniae DPM-DC inhibitors, primary screen, biochemical, PK/LDH-coupled NADH fluorescence. diphosphomevalonate decarboxylase (Streptococcus pneumoniae D39). purified DPM-DC. calls only at 10 µM. 65,000 compounds, 0.49% hits. AID 556, 2006;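 active = the 320 compounds with the highest percent inhibition in the single-dose primary screen, excluding strongly autofluorescent ones, cut at about 32% in these data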;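 note: kinetic rate of NADH fluorescence loss reporting ADP formed by the decarboxylase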
Spn PMK inh – S. pneumoniae PMK inhibitors, primary screen, biochemical, mevalonate pathway, pilot trial included; inhibition, % at 10 µM; 65,000 compounds, 0.49% hits; AID 539, 2006; purified PMK, PK/LDH-coupled NADH absorbance 340 nm; phosphomevalonate kinase (Streptococcus pneumoniae D39);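 active = top-ranked compounds by inhibition in the single 10 µM screen, taking a fixed number of the strongest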
Abs 340nm – compound light absorbance at 340 nm, profiling panel, artefact control, biochemical, MLSMR library, data from PS, PMK, MK assays | compound absorbance at 340 nm, fold over control | fold change at 10 µM | 65,000 tested, under 10 active | AID 708, 2007;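 active = at 10 µM dose, initial 340 nm absorbance at least 2 fold that of control wells; inactive = change under 2 fold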;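 note: initial absorbance extrapolated from kinetic A340 decline of NADH oxidation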
MK inhibit – S. pneumoniae MK inhibitors, primary screen, biochemical, PK/LDH-coupled NADH absorbance | purified MK, PK/LDH-coupled NADH absorbance 340 nm | mevalonate kinase [Streptococcus pneumoniae D39] | 65,000 compounds, 0.48% hits | inhibition, % at 10 µM;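 active = ranked among the strongest by inhibition in the single 10 µM screen, a fixed top-ranked set picked for dose follow-up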
Hits are given with their value. Shown are actives, neighbours in structure and some others; about 6.5% of the full set was active somewhere.

`COC(=O)Nc1nnc(-c2ccncc2)s1` gave Fluor 339 460 3.7, NADH coupling inactive, Spn PMK inh inactive, Abs 340nm inactive and MK inhibit inactive.
Cc1cc(N(C)C)nc(SC(C)C)n1 was read as Fluor 339 460 inactive, NADH coupling inactive, Spn DPM-DC inh inactive, Spn PMK inh inactive, Abs 340nm inactive and MK inhibit inactive.
`O=C(c1cc2nc(-c3ccco3)cc(C(F)(F)F)n2n1)N1CCCCCC1` gave Fluor 339 460 2.2, NADH coupling inactive, Spn PMK inh inactive, Abs 340nm inactive and MK inhibit inactive.
For Cn1cc(C(=O)NCCN2CCN(c3ccccc3F)CC2)c2c3ccccc3n(C)c2c1=O the results were Fluor 339 460 3.5, NADH coupling inactive, Spn DPM-DC inh inactive, Spn PMK inh inactive, Abs 340nm inactive and MK inhibit inactive.
`CC1(C)CC(=O)C(C=NCCN2CCN(C(=O)C34CC5CC(CC(C5)C3)C4)CC2)=C(O)C1` gave Fluor 339 460 inactive, NADH coupling inactive, Spn DPM-DC inh inactive, Spn PMK inh inactive, Abs 340nm inactive and MK inhibit inactive.
Screening COc1ccc(-c2cc3nc4c(c(=O)n3[nH]2)CCC4)cc1 returned Fluor 339 460 2.1, NADH coupling inactive, Spn PMK inh inactive, Abs 340nm inactive and MK inhibit inactive.
Cc1ccc(C)c(S(=O)(=O)C(C#N)c2nc3ccccc3nc2N2CCCC2)c1 (stereo not given) was read as Fluor 339 460 3.4, NADH coupling inactive, Spn PMK inh inactive, Abs 340nm inactive and MK inhibit inactive.
Screening COc1ccc2[nH]c(=O)c(CN(CCCN(C)C)C(=O)Nc3ccccc3)cc2c1 returned Fluor 339 460 2.7, NADH coupling inactive, Spn DPM-DC inh inactive, Spn PMK inh inactive, Abs 340nm inactive and MK inhibit inactive.
`O=C(CC1Nc2ccccc2NC1=O)NC1CCCCC1` (stereo not given) gave Fluor 339 460 2, NADH coupling inactive, Spn DPM-DC inh inactive, Spn PMK inh inactive, Abs 340nm inactive and MK inhibit inactive.
COc1ccc(-c2cc3nc4n(c(=O)c3s2)CCOC4)cc1 was read as Fluor 339 460 2.4, NADH coupling inactive, Spn PMK inh inactive, Abs 340nm inactive and MK inhibit inactive.
CC1(C)Cc2cccc(OCC(=O)N3CCN(S(=O)(=O)c4ccccc4)CC3)c2O1 was read as Fluor 339 460 inactive, NADH coupling inactive, Spn DPM-DC inh inactive, Spn PMK inh inactive, Abs 340nm inactive and MK inhibit inactive.
`Cc1ccccc1N(Cc1nnc2n1CCCCC2)C(=O)Nc1ccccc1` gave Fluor 339 460 inactive, NADH coupling inactive, Spn DPM-DC inh inactive, Spn PMK inh inactive, Abs 340nm inactive and MK inhibit inactive.
For CC(=O)c1cc2c(cc1NC(=O)CCCC(=O)O)OCO2 the results were Fluor 339 460 inactive, NADH coupling inactive, Spn DPM-DC inh inactive, Spn PMK inh inactive, Abs 340nm inactive and MK inhibit inactive.
`COc1ccc(-c2nnc(-c3ccc(N(C)C)cc3)o2)cc1` gave Fluor 339 460 2.1, NADH coupling inactive, Spn PMK inh inactive, Abs 340nm inactive and MK inhibit inactive.
For Cn1ncc2c(Nc3ccc(-c4ccccc4)cc3)ncnc21 the results were Fluor 339 460 3.1, NADH coupling inactive, Spn DPM-DC inh active, Spn PMK inh inactive, Abs 340nm inactive and MK inhibit inactive.
Screening O=C1Nc2ccc(S(=O)(=O)NCc3ccccn3)c3cccc1c23 returned Fluor 339 460 3.8, NADH coupling inactive, Spn PMK inh inactive, Abs 340nm inactive and MK inhibit inactive.
Screening CC(C)Cn1cc(C(=O)N2CCN(c3ccccn3)CC2)c2c3ccccc3n(C)c2c1=O returned Fluor 339 460 2.1, NADH coupling inactive, Spn DPM-DC inh inactive, Spn PMK inh inactive, Abs 340nm inactive and MK inhibit inactive.
Screening O=C(NCc1ccco1)c1cc2cc3ccc(Cl)cc3nc2o1 returned Fluor 339 460 inactive, NADH coupling inactive, Spn DPM-DC inh inactive, Spn PMK inh inactive, Abs 340nm inactive and MK inhibit inactive.
Screening CC1(C)Cc2ccccc2-c2nc(NCCO)n(-c3ccccc3)c(=O)c21 returned Fluor 339 460 2.2, NADH coupling inactive, Spn PMK inh inactive, Abs 340nm inactive and MK inhibit inactive.
Screening Fc1ccc(CSc2nncn2NCc2ccc3c(c2)OCO3)cc1 returned Fluor 339 460 inactive, NADH coupling inactive, Spn DPM-DC inh inactive, Spn PMK inh inactive, Abs 340nm inactive and MK inhibit inactive.
`N#Cc1nc(-c2ccccc2F)oc1NCc1cccc2c1OCO2` gave Fluor 339 460 inactive, NADH coupling inactive, Spn DPM-DC inh inactive, Spn PMK inh inactive, Abs 340nm inactive and MK inhibit inactive.
`Fc1ccc(-c2cc3nc(-c4ccccc4)cc(N4CCN(CCN5CCOCC5)CC4)n3n2)cc1` gave Fluor 339 460 3.7, NADH coupling inactive, Spn PMK inh inactive, Abs 340nm inactive and MK inhibit inactive.
For CN(C(=O)c1ccncc1)c1nnc(-c2ccncc2)s1 the results were Fluor 339 460 3.6, NADH coupling inactive, Spn PMK inh inactive, Abs 340nm inactive and MK inhibit inactive.
For COc1cccc(C2=NOC(C(=O)NC3CCCCC3)C2)c1 (stereo not given) the results were Fluor 339 460 inactive, NADH coupling inactive, Spn DPM-DC inh inactive, Spn PMK inh inactive, Abs 340nm inactive and MK inhibit inactive.
CC(C)c1nc(SCC(=O)NCc2ccccc2)n[nH]1 was read as Fluor 339 460 inactive, NADH coupling inactive, Spn DPM-DC inh inactive, Spn PMK inh inactive, Abs 340nm inactive and MK inhibit inactive.
Screening CCOc1cc2nc(-c3ccc(OC)c(OC)c3)nc(N3CCOCC3)c2cc1OC returned Fluor 339 460 inactive, NADH coupling inactive, Spn DPM-DC inh inactive, Spn PMK inh inactive, Abs 340nm inactive and MK inhibit inactive.
Screening Cc1ccc(CCN2CC(C(=O)NCCCN3CCCCCC3)CC2=O)cc1 (stereo not given) returned Fluor 339 460 inactive, NADH coupling inactive, Spn DPM-DC inh inactive, Spn PMK inh inactive, Abs 340nm inactive and MK inhibit inactive.
Screening COc1ccccc1-n1cnnc1SCC(=O)c1ccc[nH]1 returned Fluor 339 460 inactive, NADH coupling inactive, Spn DPM-DC inh inactive, Spn PMK inh inactive, Abs 340nm inactive and MK inhibit inactive.
